About 83,000 compounds went through this panel and 20% of them were active in at least one assay; those are over-represented in the sample as a whole.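 Cells were grown in 96-well plates and exposed to the test compound at a single concentration for 48 hours; results are reported as percent growth, with values below 10 considered active.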 Unmarked numbers belong to inactive results. Active and inactive are the calls of the source.
Test system: MDA-MB-468 breast
Assay: NCI-60 one-dose screen, 48 h (100 = growth as untreated, 0 = no growth, -100 = all killed)
Conditions: 10 µM unless noted

| Compound | growth |
| --- | --- |
| CC(=O)C1N=NCC1c1ccccc1 (centres undefined) | 102% |
| COc1cc2c(c(OC)c1OC)C(=O)CC(c1cccc(C(=O)Nc3ccc(Br)cc3)c1)O2 (centres undefined) | 30.5% |
| NS(=O)(=O)c1ccc(C(=O)N=Nc2c(O)[nH]c3ccc(Cl)cc23)cc1 | 110% |
| C#Cc1nc(C(=O)NCCCCCCC(=O)NO)cs1 | -33.8% (active) |
| N#C/C=C(\c1ccc([N+](=O)[O-])cc1)n1nnc2cc(Cl)c(Cl)cc21 | -47.4% (active) |
| COC(=O)c1ccc2[nH]c(O)c(C(=Nc3ccc(N(C)C(=O)CN4CCN(C)CC4)cc3)c3ccc([N+](=O)[O-])cc3)c2c1 | 85.9% |
| NS(=O)(=O)c1ccc(N2N=C(c3ccccc3)CCC2=O)cc1 | 96.3% |
| COc1cc(/C=C/C(=O)c2ccccc2)cc(OC)c1OC | 64.7% |
| O=[N+]([O-])c1ccc(N/N=C/C2CCCCCC2)c([N+](=O)[O-])c1 | 86.4% |
| O=C(N/N=C/c1ccc([N+](=O)[O-])o1)c1ccc(O)cc1 | 12.8% |
| CC(C)CCC(=O)[C@@H](C)[C@H]1[C@@H](OC2OCC(O)C(O)C2NS(C)(=O)=O)C[C@H]2[C@@H]3CC=C4C[C@@H](O)CC[C@]4(C)[C@H]3CC[C@]12C (some centres undefined) | 43.8% |
| CCn1c(SCC(=O)Nc2cccc(C(=O)/C=C/c3ccccc3Cl)c2)nc2ccccc2c1=O | 76.7% |
| COc1cc(NC(=O)c2cc3ccccc3nc2Nc2ccc(F)cc2)cc(OC)c1OC | -0.996% (active) |
| Cc1nn(-c2ccccc2)c(-n2ccnc2)c1/C=N/Nc1nc(-c2ccc(Cl)c(Cl)c2)cs1 | -8.71% (active) |
